Experimental data published in the supplement of paper PMC11732987, “Enantioselective OTUD7B fragment discovery through chemoproteomics screening and high-throughput optimisation” (Communications Chemistry, 2025).

Experiments:
Test in all cases: log2 ratio of Biotin-Ahx-Ub-VS probe labelling (fragment/DMSO); higher = less target engagement (more negative = stronger competition), active = hit call of the paper (q ≤ 0.05, log2 ratio ≤ -1)
Settings in all cases: compound concentration: 200 uM; treatment time: 3 h
USP42 = molecular target: T1, USP42 (UniProt Q9H9J4)
T1 sequence (whole entry): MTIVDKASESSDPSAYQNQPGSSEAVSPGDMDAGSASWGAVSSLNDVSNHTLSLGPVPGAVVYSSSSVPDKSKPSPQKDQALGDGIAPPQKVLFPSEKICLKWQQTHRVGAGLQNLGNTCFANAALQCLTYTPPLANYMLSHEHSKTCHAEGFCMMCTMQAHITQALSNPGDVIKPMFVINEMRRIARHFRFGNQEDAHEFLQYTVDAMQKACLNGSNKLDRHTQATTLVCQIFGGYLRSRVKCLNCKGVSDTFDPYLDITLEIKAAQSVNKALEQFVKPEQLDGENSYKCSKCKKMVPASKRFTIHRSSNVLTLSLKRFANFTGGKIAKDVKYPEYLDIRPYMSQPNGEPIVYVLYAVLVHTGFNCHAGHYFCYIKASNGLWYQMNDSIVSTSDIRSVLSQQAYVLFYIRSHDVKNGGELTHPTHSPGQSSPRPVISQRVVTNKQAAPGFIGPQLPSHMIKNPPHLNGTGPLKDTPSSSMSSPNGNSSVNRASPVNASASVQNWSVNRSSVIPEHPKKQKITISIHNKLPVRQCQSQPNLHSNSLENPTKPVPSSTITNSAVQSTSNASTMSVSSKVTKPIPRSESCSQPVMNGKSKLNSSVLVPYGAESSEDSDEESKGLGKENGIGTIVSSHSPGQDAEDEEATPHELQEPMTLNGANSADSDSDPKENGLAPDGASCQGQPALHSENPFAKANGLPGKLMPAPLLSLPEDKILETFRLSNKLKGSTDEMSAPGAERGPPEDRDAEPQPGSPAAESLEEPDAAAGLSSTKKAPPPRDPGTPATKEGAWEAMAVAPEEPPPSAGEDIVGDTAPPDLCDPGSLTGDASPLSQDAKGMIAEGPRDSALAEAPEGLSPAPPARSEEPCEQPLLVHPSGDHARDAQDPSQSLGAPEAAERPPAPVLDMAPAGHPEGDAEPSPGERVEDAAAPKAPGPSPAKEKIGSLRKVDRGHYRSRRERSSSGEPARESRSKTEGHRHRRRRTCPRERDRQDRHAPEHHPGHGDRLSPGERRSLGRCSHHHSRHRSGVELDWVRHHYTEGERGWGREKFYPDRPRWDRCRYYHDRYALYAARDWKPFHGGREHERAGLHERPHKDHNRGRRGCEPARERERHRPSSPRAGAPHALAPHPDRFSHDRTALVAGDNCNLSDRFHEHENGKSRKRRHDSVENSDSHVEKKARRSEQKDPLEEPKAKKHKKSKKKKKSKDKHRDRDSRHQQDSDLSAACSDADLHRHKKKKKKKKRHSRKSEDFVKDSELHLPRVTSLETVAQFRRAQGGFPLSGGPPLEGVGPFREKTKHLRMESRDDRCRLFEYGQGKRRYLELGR
Method in brief: (§1)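 HEK293T lysate (495 µg per sample, in Tris/CHAPS/IGEPAL buffer with protease inhibitors) was treated in triplicate with fragment at 200 µM or with DMSO for 3 h. It was then treated with Biotin-Ahx-Ub-VS (0.5 µM final) for 1 h. Labelled DUBs were NeutrAvidin-enriched, digested with LysC and trypsin, and run by diaPASEF LC-MS/MS. Spectronaut label-free quantities were global-median-normalised. Values are average log2 ratios fragment/DMSO by unpaired t-test, using proteins with ≥2 unique peptides.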

USP46 = USP46 (UniProt P62068)
Method in brief: as §1

USP47 = molecular target: T2, USP47 (UniProt Q96K76)
T2 sequence (whole entry): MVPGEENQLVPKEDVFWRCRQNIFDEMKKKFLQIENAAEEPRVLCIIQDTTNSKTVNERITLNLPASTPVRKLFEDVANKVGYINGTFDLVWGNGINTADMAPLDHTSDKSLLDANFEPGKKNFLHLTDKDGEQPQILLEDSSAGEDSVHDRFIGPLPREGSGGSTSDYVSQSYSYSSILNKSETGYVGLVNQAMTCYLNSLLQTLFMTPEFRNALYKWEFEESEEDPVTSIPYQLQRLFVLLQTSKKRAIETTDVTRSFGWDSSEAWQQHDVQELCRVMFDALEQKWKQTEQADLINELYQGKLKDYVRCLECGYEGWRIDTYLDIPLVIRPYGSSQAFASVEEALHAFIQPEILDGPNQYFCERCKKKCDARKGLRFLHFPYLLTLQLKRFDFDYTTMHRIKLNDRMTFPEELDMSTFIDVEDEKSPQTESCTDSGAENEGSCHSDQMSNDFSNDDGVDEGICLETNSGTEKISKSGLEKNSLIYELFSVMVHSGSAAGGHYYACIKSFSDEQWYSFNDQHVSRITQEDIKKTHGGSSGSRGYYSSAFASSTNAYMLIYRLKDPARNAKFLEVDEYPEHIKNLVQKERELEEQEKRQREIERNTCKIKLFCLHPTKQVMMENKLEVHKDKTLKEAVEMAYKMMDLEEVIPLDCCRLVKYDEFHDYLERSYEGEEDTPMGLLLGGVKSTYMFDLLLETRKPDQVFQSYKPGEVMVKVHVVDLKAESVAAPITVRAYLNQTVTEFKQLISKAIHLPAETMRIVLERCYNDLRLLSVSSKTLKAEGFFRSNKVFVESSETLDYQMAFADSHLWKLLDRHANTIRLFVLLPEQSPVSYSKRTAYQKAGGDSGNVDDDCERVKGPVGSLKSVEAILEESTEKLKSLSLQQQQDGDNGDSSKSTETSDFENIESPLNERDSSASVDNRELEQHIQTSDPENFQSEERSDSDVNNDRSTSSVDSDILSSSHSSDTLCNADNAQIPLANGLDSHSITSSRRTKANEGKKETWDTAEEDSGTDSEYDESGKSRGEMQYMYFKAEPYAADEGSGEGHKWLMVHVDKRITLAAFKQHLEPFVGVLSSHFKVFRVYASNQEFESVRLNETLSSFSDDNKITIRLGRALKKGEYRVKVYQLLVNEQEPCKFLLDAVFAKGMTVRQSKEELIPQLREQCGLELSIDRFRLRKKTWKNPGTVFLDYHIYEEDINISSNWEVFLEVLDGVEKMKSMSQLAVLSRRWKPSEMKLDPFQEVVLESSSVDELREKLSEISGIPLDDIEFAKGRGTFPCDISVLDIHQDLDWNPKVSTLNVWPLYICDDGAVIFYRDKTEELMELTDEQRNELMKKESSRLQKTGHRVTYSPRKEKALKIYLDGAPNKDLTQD
Method in brief: as §1

USP48 = molecular target: T3, USP48 (UniProt Q86UV5)
T3 sequence (whole entry): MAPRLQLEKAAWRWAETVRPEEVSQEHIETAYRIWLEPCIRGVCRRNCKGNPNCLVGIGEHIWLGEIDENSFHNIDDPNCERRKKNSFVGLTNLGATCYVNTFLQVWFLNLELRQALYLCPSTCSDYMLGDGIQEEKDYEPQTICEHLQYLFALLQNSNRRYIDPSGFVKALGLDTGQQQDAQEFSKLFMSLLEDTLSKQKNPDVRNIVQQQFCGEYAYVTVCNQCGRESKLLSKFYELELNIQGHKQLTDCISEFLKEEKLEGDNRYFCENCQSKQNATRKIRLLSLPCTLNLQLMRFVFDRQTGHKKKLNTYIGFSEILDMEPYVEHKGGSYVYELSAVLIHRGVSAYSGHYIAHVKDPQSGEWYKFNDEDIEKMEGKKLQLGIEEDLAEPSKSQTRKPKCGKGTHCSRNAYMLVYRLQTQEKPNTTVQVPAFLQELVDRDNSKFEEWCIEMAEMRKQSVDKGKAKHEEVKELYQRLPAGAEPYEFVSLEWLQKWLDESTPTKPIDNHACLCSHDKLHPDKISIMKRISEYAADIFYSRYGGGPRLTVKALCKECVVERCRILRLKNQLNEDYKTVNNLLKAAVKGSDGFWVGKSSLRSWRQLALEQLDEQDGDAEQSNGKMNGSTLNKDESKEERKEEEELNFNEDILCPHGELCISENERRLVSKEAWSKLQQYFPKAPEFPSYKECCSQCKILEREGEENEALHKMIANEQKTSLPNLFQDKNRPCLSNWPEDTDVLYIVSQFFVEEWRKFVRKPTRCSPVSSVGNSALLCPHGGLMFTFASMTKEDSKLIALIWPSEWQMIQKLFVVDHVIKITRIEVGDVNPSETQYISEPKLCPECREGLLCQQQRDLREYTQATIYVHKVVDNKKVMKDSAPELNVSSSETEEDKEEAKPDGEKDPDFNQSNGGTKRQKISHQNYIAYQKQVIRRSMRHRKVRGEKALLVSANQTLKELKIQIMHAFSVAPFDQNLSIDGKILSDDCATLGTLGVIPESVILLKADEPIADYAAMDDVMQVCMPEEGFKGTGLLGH
Method in brief: as §1

USP5 = molecular target: T4, USP5 (UniProt P45974)
T4 sequence (whole entry): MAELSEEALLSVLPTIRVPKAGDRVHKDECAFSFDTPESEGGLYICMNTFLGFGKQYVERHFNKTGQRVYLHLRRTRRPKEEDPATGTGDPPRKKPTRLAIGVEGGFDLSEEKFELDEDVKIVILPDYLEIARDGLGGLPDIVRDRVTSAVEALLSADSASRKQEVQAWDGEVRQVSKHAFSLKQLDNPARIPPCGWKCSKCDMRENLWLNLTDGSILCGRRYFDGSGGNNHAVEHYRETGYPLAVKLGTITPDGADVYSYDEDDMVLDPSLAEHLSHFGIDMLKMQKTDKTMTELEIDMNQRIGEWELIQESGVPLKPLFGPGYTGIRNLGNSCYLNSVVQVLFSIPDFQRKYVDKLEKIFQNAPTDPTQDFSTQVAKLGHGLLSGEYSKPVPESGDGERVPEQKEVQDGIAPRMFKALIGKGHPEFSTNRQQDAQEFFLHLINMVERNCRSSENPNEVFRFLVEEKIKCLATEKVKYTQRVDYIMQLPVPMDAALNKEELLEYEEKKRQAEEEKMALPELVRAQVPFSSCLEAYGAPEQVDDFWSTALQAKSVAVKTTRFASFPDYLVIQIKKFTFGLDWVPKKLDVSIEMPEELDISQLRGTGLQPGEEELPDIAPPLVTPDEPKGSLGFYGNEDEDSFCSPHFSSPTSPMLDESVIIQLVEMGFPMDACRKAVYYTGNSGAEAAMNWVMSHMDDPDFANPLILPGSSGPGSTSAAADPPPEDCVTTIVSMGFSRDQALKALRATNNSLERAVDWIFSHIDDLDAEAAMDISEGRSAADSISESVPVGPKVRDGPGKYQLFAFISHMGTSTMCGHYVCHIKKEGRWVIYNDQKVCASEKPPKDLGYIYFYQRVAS
Method in brief: as §1

USP54 = USP54 (UniProt Q70EL1)
Method in brief: as §1

USP7 = USP7 (UniProt Q93009)
Method in brief: as §1

USP8 = molecular target: T5, USP8 (UniProt P40818)
T5 sequence (whole entry): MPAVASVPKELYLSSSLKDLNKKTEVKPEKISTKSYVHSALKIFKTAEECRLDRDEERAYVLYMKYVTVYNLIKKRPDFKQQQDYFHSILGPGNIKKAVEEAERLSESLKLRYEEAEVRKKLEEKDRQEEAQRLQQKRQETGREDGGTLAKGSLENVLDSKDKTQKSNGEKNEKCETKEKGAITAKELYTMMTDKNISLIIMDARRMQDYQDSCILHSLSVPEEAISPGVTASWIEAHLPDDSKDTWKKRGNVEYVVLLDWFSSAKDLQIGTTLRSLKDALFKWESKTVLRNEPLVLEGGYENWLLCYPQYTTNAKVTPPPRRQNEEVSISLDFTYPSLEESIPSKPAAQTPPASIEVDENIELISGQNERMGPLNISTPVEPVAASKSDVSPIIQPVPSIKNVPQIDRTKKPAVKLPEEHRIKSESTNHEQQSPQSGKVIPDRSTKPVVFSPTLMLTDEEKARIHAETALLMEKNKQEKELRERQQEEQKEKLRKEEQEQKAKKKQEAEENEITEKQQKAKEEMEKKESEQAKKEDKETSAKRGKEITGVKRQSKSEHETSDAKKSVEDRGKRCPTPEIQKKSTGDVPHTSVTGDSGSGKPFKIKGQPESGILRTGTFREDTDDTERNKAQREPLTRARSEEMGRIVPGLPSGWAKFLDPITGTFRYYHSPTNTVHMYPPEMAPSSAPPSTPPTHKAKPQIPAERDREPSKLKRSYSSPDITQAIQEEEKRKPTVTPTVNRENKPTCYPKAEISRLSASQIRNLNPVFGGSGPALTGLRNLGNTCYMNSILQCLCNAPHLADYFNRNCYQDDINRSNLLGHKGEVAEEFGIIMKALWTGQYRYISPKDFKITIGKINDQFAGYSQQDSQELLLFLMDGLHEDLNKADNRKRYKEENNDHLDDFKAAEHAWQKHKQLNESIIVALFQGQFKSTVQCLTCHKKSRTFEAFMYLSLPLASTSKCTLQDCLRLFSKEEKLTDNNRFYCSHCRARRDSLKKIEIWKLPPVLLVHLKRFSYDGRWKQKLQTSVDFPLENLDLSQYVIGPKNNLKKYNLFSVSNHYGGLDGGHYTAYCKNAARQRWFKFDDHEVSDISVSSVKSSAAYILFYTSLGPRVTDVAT
Method in brief: as §1

USP9X = USP9X (UniProt Q93008)
Method in brief: as §1

UniProt O00487 = molecular target: UniProt O00487
Method in brief: as §1

Measured: log2 ratio of Biotin-Ahx-Ub-VS probe labelling

Sequence of USP9X (Q93008 whole entry): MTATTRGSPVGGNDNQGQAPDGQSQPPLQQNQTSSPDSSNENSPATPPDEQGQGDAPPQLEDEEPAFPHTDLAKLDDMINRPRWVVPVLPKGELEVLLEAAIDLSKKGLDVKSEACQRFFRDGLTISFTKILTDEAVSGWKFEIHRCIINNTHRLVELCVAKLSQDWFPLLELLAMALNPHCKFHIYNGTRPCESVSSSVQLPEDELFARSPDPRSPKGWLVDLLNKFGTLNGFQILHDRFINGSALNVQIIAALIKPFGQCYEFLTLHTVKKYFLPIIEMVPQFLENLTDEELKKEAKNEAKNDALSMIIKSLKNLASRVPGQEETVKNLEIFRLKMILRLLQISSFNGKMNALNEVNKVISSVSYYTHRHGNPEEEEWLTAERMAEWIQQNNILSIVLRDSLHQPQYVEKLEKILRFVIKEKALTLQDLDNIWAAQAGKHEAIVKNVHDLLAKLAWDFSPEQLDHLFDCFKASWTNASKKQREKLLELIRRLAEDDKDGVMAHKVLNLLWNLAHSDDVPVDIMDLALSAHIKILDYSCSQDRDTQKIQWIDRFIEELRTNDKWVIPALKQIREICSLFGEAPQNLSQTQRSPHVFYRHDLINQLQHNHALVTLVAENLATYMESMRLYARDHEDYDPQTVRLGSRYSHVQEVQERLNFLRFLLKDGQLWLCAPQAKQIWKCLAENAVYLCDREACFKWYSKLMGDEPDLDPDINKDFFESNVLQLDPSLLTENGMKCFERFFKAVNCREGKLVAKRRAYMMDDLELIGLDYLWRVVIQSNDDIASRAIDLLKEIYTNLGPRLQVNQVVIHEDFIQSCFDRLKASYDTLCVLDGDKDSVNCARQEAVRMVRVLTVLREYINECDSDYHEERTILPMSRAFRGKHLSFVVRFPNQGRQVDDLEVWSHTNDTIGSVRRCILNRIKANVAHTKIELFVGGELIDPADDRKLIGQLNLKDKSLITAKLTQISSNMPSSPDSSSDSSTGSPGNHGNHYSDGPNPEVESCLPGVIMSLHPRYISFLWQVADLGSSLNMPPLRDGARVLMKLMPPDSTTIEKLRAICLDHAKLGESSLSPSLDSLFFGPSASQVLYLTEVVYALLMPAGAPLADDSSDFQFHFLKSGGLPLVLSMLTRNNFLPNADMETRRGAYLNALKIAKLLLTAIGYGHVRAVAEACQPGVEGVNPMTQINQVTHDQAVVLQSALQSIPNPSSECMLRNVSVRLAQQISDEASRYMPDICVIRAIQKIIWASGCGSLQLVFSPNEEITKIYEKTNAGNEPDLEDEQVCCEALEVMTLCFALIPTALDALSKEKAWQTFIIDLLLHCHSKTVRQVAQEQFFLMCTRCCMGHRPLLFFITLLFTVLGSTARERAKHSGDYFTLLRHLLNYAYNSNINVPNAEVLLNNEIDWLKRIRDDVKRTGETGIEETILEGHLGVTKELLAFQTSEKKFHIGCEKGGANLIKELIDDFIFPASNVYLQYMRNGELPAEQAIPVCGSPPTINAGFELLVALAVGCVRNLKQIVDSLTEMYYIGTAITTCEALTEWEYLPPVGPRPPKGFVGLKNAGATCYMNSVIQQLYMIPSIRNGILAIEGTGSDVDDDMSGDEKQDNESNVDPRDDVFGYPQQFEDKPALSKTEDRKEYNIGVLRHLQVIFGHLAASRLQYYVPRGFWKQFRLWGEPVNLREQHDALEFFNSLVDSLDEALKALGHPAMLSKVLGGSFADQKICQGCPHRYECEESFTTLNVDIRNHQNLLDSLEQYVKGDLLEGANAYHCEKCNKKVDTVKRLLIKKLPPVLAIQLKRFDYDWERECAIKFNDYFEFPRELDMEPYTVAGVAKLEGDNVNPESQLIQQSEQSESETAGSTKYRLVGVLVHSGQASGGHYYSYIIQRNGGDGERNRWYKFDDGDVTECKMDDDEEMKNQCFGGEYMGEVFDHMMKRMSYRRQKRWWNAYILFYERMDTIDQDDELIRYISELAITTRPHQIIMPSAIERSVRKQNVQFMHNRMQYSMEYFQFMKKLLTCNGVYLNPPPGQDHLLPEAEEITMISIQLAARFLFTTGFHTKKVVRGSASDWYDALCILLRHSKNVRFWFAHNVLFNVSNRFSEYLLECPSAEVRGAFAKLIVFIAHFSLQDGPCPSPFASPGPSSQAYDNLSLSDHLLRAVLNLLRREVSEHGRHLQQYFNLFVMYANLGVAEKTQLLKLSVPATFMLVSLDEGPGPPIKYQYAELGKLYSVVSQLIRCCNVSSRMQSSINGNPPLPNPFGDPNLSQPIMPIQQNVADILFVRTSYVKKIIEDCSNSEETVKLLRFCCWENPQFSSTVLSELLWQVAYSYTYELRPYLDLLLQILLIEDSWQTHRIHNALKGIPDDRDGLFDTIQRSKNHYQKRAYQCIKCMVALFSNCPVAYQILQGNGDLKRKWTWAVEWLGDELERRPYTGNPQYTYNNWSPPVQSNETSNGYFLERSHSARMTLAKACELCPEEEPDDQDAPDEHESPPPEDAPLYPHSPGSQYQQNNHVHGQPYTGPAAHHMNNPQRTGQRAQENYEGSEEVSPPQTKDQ
Sequence of USP7 (Q93009 whole entry, looked up): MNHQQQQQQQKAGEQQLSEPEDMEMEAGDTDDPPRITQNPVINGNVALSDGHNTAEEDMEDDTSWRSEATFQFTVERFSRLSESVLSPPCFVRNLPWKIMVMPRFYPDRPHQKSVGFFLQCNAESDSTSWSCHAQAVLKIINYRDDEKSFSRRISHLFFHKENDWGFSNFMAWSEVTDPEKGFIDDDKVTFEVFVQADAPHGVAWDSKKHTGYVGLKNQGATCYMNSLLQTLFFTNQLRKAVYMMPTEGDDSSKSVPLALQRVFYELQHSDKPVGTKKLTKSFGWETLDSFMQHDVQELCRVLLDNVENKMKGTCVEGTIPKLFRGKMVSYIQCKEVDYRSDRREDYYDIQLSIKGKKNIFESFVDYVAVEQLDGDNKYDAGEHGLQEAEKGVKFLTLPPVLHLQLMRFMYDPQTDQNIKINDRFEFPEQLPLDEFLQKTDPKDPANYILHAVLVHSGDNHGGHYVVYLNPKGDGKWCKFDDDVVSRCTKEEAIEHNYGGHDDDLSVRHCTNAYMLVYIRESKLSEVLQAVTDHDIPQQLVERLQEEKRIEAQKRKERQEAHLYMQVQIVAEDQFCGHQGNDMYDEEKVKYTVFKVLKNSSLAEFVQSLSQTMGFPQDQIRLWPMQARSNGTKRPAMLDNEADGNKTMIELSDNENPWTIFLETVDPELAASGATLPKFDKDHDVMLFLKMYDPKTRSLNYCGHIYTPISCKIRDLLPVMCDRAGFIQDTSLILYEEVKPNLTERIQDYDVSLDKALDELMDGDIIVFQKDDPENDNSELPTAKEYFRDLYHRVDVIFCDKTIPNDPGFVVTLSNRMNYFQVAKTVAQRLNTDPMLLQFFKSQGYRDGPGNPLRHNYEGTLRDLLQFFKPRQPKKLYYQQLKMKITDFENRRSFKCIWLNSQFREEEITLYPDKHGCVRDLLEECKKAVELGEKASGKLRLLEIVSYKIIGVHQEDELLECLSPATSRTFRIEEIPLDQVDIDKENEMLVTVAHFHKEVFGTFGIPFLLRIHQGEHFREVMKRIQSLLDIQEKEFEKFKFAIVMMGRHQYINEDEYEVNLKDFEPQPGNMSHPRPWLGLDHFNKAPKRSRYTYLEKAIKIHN
Sequence of USP46 (P62068 whole entry): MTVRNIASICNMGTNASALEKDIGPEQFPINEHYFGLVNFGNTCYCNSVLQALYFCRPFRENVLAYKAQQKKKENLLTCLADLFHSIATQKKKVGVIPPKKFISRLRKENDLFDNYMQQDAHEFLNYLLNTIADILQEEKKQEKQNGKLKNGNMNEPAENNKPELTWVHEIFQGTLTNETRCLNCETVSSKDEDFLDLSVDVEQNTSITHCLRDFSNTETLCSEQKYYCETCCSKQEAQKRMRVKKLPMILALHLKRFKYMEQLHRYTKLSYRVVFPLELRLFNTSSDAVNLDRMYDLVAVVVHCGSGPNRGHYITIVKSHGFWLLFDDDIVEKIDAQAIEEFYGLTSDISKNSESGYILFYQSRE
Sequence of UniProt O00487 (O00487 whole entry): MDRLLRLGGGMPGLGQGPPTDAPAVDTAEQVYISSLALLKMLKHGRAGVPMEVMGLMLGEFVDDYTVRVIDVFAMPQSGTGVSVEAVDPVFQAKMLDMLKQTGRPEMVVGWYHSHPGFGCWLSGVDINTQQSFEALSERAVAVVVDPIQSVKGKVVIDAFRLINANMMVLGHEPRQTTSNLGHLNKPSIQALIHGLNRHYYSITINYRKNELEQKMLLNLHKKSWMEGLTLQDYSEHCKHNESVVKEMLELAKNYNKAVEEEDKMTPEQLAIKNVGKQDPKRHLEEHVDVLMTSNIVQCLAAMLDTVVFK

Cc1cccc(C(CNC(=O)CCl)N2CCOCC2)c1.Cl (stereo not given)
inactive: USP42 -0.208 | USP46 0.086 | USP47 0.268 | USP48 -0.106 | USP5 -0.22 | USP54 -0.0536 | USP7 -0.244 | USP8 -0.417 | USP9X -0.0494 | UniProt O00487 0.181
